Experimental data published in PubChem BioAssay (NCI).
“And” between values parts separate entries of the source, which are not always exact repeats. Equal entries are not always repeated. About 83,000 compounds went through this panel and 20% of them were active in at least one assay; those are over-represented in the sample as a whole.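 Compound tested at a single concentration for 48 hours in 96-well plates; a percent growth value below 10 was scored as active.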 The source made the active and inactive calls.

Tests used:
Experiment in all cases: NCI-60 one-dose screen, 48 h (100 = growth as untreated, 0 = no growth, -100 = all killed)
SR leukemia = test system: SR leukemia
RPMI-8226 leukemia = test system: RPMI-8226 leukemia
OVCAR-8 ovarian = test system: OVCAR-8 ovarian
OVCAR-5 ovarian = test system: OVCAR-5 ovarian
OVCAR-4 ovarian = test system: OVCAR-4 ovarian
SK-OV-3 ovarian = test system: SK-OV-3 ovarian
IGROV1 ovarian = test system: IGROV1 ovarian
OVCAR-3 ovarian = test system: OVCAR-3 ovarian
HS 578T breast = test system: HS 578T breast
NCI/ADR-RES ovarian = test system: NCI/ADR-RES ovarian
BT-549 breast = test system: BT-549 breast
MDA-MB-435 melanoma = test system: MDA-MB-435 melanoma
MCF7 breast = test system: MCF7 breast
HCT-116 colon = test system: HCT-116 colon
HCC-2998 colon = test system: HCC-2998 colon
KM12 colon = test system: KM12 colon
SW-620 colon = conditions: 10 µM

Measured: growth

Cc1cc(O)c(C(C)C)cc1Cl
inactive: SR leukemia; 10 µM unless noted 103% | RPMI-8226 leukemia; 10 µM 110% | OVCAR-8 ovarian; 10 µM 104% | OVCAR-5 ovarian; 10 µM 105% | OVCAR-4 ovarian; 10 µM 109% | SK-OV-3 ovarian; 10 µM 101% | IGROV1 ovarian; 10 µM 112% | OVCAR-3 ovarian; 10 µM 103% | HS 578T breast; 10 µM 99.5% | NCI/ADR-RES ovarian; 10 µM 112% | BT-549 breast; 10 µM 111% | MDA-MB-435 melanoma; 10 µM 99.2% | MCF7 breast; 10 µM 104% | HCT-116 colon; 10 µM 98.9% | HCC-2998 colon; 10 µM 101% | KM12 colon; 10 µM 112%

COc1cccc2c1C(=O)c1c(O)c3c(c(O)c1C2=O)C[C@@](O)(C(=O)CO)C[C@@H]3OC1CC(N)C(O)C(C)O1 (stereo partly specified)
active: SR leukemia; 2.5 µM -29.1% | SR leukemia; 10 µM -0.536% | RPMI-8226 leukemia; 1 µM -15.7% | RPMI-8226 leukemia; 10 µM -17.4% | OVCAR-5 ovarian; 10 µM -59.3% | IGROV1 ovarian; 10 µM -7.77% | HS 578T breast; 10 µM -68.2% | NCI/ADR-RES ovarian; 10 µM 4.94% | BT-549 breast; 1 µM 5.17% | BT-549 breast; 10 µM -59.2% | MDA-MB-435 melanoma; 10 µM -83.9% | MCF7 breast; 2.5 µM 7.74% | MCF7 breast; 10 µM 3.37% | HCT-116 colon; 1 µM 8.95% | HCT-116 colon; 10 µM 2.8% | HCC-2998 colon; 2.5 µM -13.3% | HCC-2998 colon; 10 µM -54.4% | KM12 colon; 10 µM 4.23%
inactive: SR leukemia; 0.0025 µM 81.5% | RPMI-8226 leukemia; 0.0025 µM 101% | RPMI-8226 leukemia; 2.5 µM 62.7% | OVCAR-8 ovarian; 0.0025 µM 99.5% | OVCAR-8 ovarian; 1 µM 36.6% | OVCAR-8 ovarian; 2.5 µM 45% | OVCAR-5 ovarian; 0.0025 µM 102% | OVCAR-5 ovarian; 1 µM 84.4% | OVCAR-5 ovarian; 2.5 µM 120% | OVCAR-4 ovarian; 0.0025 µM 114% | OVCAR-4 ovarian; 1 µM 68% | OVCAR-4 ovarian; 2.5 µM 67.6% | OVCAR-4 ovarian; 10 µM 14.1% | SK-OV-3 ovarian; 0.0025 µM 95.6% | SK-OV-3 ovarian; 1 µM 28.4% | SK-OV-3 ovarian; 2.5 µM 43.4% | SK-OV-3 ovarian; 10 µM 13.8% | IGROV1 ovarian; 0.0025 µM 85.7% | IGROV1 ovarian; 1 µM 19.9% | IGROV1 ovarian; 2.5 µM 50% | OVCAR-3 ovarian; 0.0025 µM 105% | OVCAR-3 ovarian; 1 µM 81.8% | OVCAR-3 ovarian; 10 µM 10.2% | HS 578T breast; 0.0025 µM 97.9% | HS 578T breast; 1 µM 70.8% | HS 578T breast; 2.5 µM 50% | NCI/ADR-RES ovarian; 0.0025 µM 103% | NCI/ADR-RES ovarian; 1 µM 104% | NCI/ADR-RES ovarian; 2.5 µM 99% | BT-549 breast; 0.0025 µM 81.9% | BT-549 breast; 2.5 µM 65.6% | MDA-MB-435 melanoma; 0.0025 µM 99% | MDA-MB-435 melanoma; 1 µM 50.1% | MDA-MB-435 melanoma; 2.5 µM 72.5% | MCF7 breast; 0.0025 µM 71.4% | MCF7 breast; 1 µM 18.7% | HCT-116 colon; 0.0025 µM 76.1% | HCT-116 colon; 2.5 µM 28.1% | HCC-2998 colon; 0.0025 µM 84.7% | HCC-2998 colon; 1 µM 59.8% | KM12 colon; 0.0025 µM 93.1% | KM12 colon; 1 µM 32.1%

O=C(O)COc1ccc(OCC(=O)O)cc1
active: RPMI-8226 leukemia; 10 µM -15.6% | MCF7 breast; 10 µM 6.66% | HCT-116 colon; 10 µM 9.02% | HCC-2998 colon; 10 µM -34.2% | KM12 colon; 10 µM 8.16%
inactive: SR leukemia; 10 µM unless noted 10.3% | OVCAR-8 ovarian; 10 µM 13% | OVCAR-5 ovarian; 10 µM 11% | OVCAR-4 ovarian; 10 µM 21.4% | SK-OV-3 ovarian; 10 µM 11.4% | IGROV1 ovarian; 10 µM 27.4% | OVCAR-3 ovarian; 10 µM 16.7% | HS 578T breast; 10 µM 20.9% | NCI/ADR-RES ovarian; 10 µM 83.3% | BT-549 breast; 10 µM 20.9% | MDA-MB-435 melanoma; 10 µM 30.4% | SW-620 colon 15.1%

CC1=CC(C)=Nc2ccc(Cl)cc2N1
inactive: SR leukemia; 10 µM unless noted 91.1% | RPMI-8226 leukemia; 10 µM 102% | OVCAR-8 ovarian; 10 µM 102% | OVCAR-5 ovarian; 10 µM 112% | OVCAR-4 ovarian; 10 µM 110% | SK-OV-3 ovarian; 10 µM 98.7% | IGROV1 ovarian; 10 µM 103% | OVCAR-3 ovarian; 10 µM 102% | HS 578T breast; 10 µM 104% | NCI/ADR-RES ovarian; 10 µM 102% | BT-549 breast; 10 µM 108% | MDA-MB-435 melanoma; 10 µM 107% | MCF7 breast; 10 µM 101% | HCT-116 colon; 10 µM 100% | HCC-2998 colon; 10 µM 103% | KM12 colon; 10 µM 100%

Nc1nc(=S)c2ncn(C3OC(CO)C(O)C3O)c2[nH]1 (stereo unspecified)
126% (inactive) and -1.38% (active): BT-549 breast; 10 µM
123% (inactive) and 9.98% (active): MCF7 breast; 10 µM
103% (inactive) and 0.898% (active): RPMI-8226 leukemia; 10 µM
112% (inactive) and 8.33% (active): OVCAR-3 ovarian; 10 µM
inactive: SR leukemia; 10 µM unless noted 119% | OVCAR-8 ovarian; 10 µM 100% and 13.1% | OVCAR-5 ovarian; 10 µM 101% and 45.2% | OVCAR-4 ovarian; 10 µM 103% and 29.3% | SK-OV-3 ovarian; 10 µM 118% | IGROV1 ovarian; 10 µM 108% | HS 578T breast; 10 µM 163% and 50.6% | NCI/ADR-RES ovarian; 10 µM 106% and 29.9% | MDA-MB-435 melanoma; 10 µM 109% and 17.7% | SW-620 colon 107% and 35.9% | HCT-116 colon; 10 µM 107% and 17.3% | HCC-2998 colon; 10 µM 109% and 23% | KM12 colon; 10 µM 104% and 19.8%
